Measurements: PubChem BioAssay (EPA / NIEHS)
“And” between values parts separate entries of the source, which are not always exact repeats. Equal values may be shown once. Inconclusive results are not listed. The source made the active and inactive calls. Rule for the calls: active = hit-call score of the fitted dose curve at least 0.9, where 1 is the maximum; inconclusive = response in the unintended direction; inactive = score below 0.9.

Assay: IUF_NPC1_cytotoxicity_72hr: Cytotoxicity Assessment at 72 hours in the Leibniz Research Institute for Environmental Medicine (IUF) Neural Progenitor Cell Proliferation Assay (NPC1) (AID 2284332);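 note: rising LDH signal means more cytotoxicity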
Method: IUF_NPC1 is a cell-based, multiplexed assay that uses hNPC, a human primary neural progenitor cells, with measurements taken at 72 hours after chemical dosing in a 96-well plate. Human neural progenitor cells (hNPC) are generated from human fetal brain cortex at gestational week (GW) 16-19. Grown in suspension culture and under proliferative conditions (proliferation media and growth factors), these cells represent neural progenitor cell proliferation. In the NPC1 assay, hNPC's are exposed to the test compound for 72h. Cell proliferation is assessed as an increase in sphere area using automated phase contrast imaging and as incorporation of Bromodeoxyuridine (BrdU) during DNA synthesis using a luminescence-based cell proliferation ELISA. In parallel, the cell viability is assessed using an alamar blue viability assay and the cytotoxicity using a lactate dehydrogenase dependent membrane integrity assay.IUF_NPC1_cytotoxicity_72hr is one of 4 assay components measured from the IUF_NPC1 assay. It is designed to measure cytotoxicity at 72 hrs due to loss of membrane integrity. LDH measurements are performed from medium supernatants of each well and are based on the reduction of resazurin to resorufin measured as fluorescence signal (relative fluorescence unit) in a multiplate reader. Data from the IUF_NPC1_cytotoxicity_72hr component was analyzed at the endpoint IUF_NPC1_cytotoxicity_72hr in the positive analysis fitting direction relative to the dynamic range and baseline of activity. Using a type of viability reporter, gain-of-signal activity can be used to understand cytotoxicity effects.
After the cell expansion period, the cells are cultured for up to four weeks in which they are passaged every week. Between one to three days after passaging, depending on the size chosen for passaging, spheres at a size of 0.3 mm are used in the assay. For the assessment of neural progenitor cell proliferation, the spheres are plated in poly-Hema coated 96-well U-bottom plates filled with proliferation medium containing growth factors (EGF and FGF). One 0.25 - 0.35 mm big sphere is plated in the middle of each well. Within 3 days NPCs proliferate and grow in size. Cultivation during the test method is performed at 37C and 5% CO2 at a pH of 7.2-7.6. As a positive control, spheres are cultivated in the absence of growth factors (EGF and FGF), which dramatically reduces proliferation. Exposure starts on the plating day (day 0) and is continued over three days, without chemical renewal, until the experiment is terminated. The assay is terminated by the assessment of cell viability, cytotoxicity, and proliferation by BrdU. All endpoints are generated from the same experimental run and from each well/sphere in the 96-well plate.

| SMILES | outcome | AC50 |
| --- | --- | --- |
| COP(=O)(OC)C(O)C(Cl)(Cl)Cl (stereo not drawn) | inactive |  |
| CC1=NNC(=O)N(/N=C/c2cccnc2)C1 | inactive |  |
| CN(C)[C@@H]1C(=O)C(C(N)=O)=C(O)[C@@]2(O)C(=O)C3=C(O)c4c(O)cccc4[C@@](C)(O)[C@H]3[C@H](O)[C@@H]12 | inactive |  |
| CCOP(=S)(OCC)Oc1cc(C)nc(C(C)C)n1 | inactive |  |
| S=C1NCCN1 | inactive |  |
| COP(=O)(OC)OC(Br)C(Cl)(Cl)Br (stereo not drawn) | inactive |  |
| CCCSP(=O)(OCC)SCCC | inactive |  |
| CCOP(=S)(Oc1cnc(C(C)(C)C)nc1)OC(C)C (stereo not drawn) | inactive |  |
| CCOP(=O)(OCC)Oc1cc(C)nc(C(C)C)n1 | inactive |  |
| CON=C(C(=O)OC)c1ccccc1CON=C(C)c1cccc(C(F)(F)F)c1 | inactive |  |
| CC[C@H](C)[C@H]1O[C@]2(C=C[C@@H]1C)C[C@@H]1C[C@@H](C/C=C(\C)[C@@H](O[C@H]3C[C@H](OC)[C@@H](O[C@H]4C[C@H](OC)[C@@H](NC)[C@H](C)O4)[C@H](C)O3)[C@@H](C)/C=C/C=C3\CO[C@@H]4[C@H](O)C(C)=C[C@@H](C(=O)O1)[C@]34O)O2 |  | 18.5 µM (active) and 3.79 µM (active) |
| C[N+]1(C)CCCCC1 | inactive |  |
| CSC1=N[C@@](C)(c2ccccc2)C(=O)N1Nc1ccccc1 | inactive |  |
| CCOP(=O)(NC(C)C)Oc1ccc(SC)c(C)c1 (stereo not drawn) | inactive |  |
| CCOP(=S)(OCC)OC(Cl)C(Cl)(Cl)Cl (stereo not drawn) | inactive |  |
| C=C(C)[C@H]1Cc2c(ccc3c2O[C@@H]2COc4cc(OC)c(OC)cc4[C@@H]2C3=O)O1 | inactive |  |
| O=[N+]([O-])c1cc(C(F)(F)F)c(Cl)c([N+](=O)[O-])c1Nc1ncc(C(F)(F)F)cc1Cl |  | 21.9 µM (active) |
| CCOP(=S)(OCC)SCCSCC | inactive |  |
| CN1COCN(Cc2cnc(Cl)s2)C1=N[N+](=O)[O-] | inactive |  |
| COP(=O)(NC(C)=O)SC (stereo not drawn) | inactive |  |
| CCOC(=O)CC(SP(=O)(OC)OC)C(=O)OCC (stereo not drawn) | inactive |  |
| CCCCSP(=O)(SCCCC)SCCCC |  | 82.5 µM (active) |
| CC(=NC#N)N(C)Cc1ccc(Cl)nc1 | inactive |  |
